# PubChem BioAssay (NCI)
# Compounds without any hit were thinned out: in the full panel of roughly 83,000, 20% have a hit.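 In brief: 96-well plates, 48 h treatment, single concentration, percent growth endpoint.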 Active and inactive are the calls of the source. How the source made its calls: active means growth percent below 10; inactive means the rest.
# System: NCI-H460 lung
# Assay: NCI-60 one-dose screen, 48 h (100 = growth as untreated, 0 = no growth, -100 = all killed)
# Details: 10 µM unless noted
row,Compound,growth
1,CC(C)Cc1ccc(C(C)C(=O)NCc2ccc(Cn3c(=O)sn(-c4ccc(Cl)cc4)c3=O)cc2)cc1 (stereo unspecified),61.1% (inactive)
2,COc1ccc(Cn2nc3c(c2-c2cc(OC)c(OC)c(OC)c2)-c2oncc2CC3)cc1,107% (inactive)
3,Cc1ccc(C(c2c(O)c3cc(Br)ccc3[nH]c2=O)c2c(O)c3cc(Br)ccc3[nH]c2=O)cc1,89.5% (inactive)
4,CN1CCN(Cc2ccc(NC(=O)c3cncc(C#Cc4cnccc4C(F)(F)F)c3)cc2C(F)(F)F)CC1,71.6% (inactive)
5,COc1ccc(/C=C/c2n[nH]c3ccc(N4CCOC4=O)cc23)cc1,1.61% (active)
6,COc1cc2nnn3c4ncccc4c(N=O)c3c2cc1OC,84.9% (inactive)
7,Cc1cc2nc(-c3ccccc3)c(-c3ccccc3)nc2cc1C,102% (inactive)
8,Cc1ccc2[nH]c(=O)cc(-n3nncc3COc3ccc(C=O)cc3)c2c1,106% (inactive)
9,CCCOc1nc(SCCC)nc2c1cnn2-c1ccccc1,101% (inactive)
10,NC(=O)c1cccc(-c2ccccc2N2CCCCC2)c1,108% (inactive)
11,COc1cc2ncnc(Nc3ccc(C(=O)/C=C/c4ccc(C(F)(F)F)cc4F)cc3)c2cc1OC,108% (inactive)
12,CC(=O)OCCCCCNc1ccccc1,118% (inactive)
13,O=C(Nc1sc2c(c1C(=O)O)CCCC2)c1cccc(C(F)(F)F)c1,78.5% (inactive)
14,CCN1C(=O)N(CC)C2NC(SC)=NC21 (stereo unspecified),103% (inactive)
15,C/C(=C(/c1ccccc1)c1ccc(OCC(O)CN2CCOCC2)cc1)c1ccccc1 (stereo unspecified),92.6% (inactive)
16,COc1ccc(C(=O)c2cc3c(N)c(C(=O)Nc4ccc(Br)cc4)sc3nc2C)cc1,50% (inactive)
17,CCOC(=O)Oc1c(OC)cc(C(=O)O[C@@H]2C[C@@H]3CN4CCc5c([nH]c6cc(OC)ccc56)[C@H]4C[C@@H]3[C@H](C(=O)OC)[C@H]2OC)cc1OC,40.9% (inactive)
18,COc1ccc(-c2nc(N/N=C/c3ccco3)nc(N3CCOCC3)c2C#N)cc1,66.4% (inactive)
19,CCC(=O)c1ccc(O)c(OC)c1,104% (inactive)

row,Compound,growth
1,COc1ccc(-c2nc(N=Nc3c(O)[nH]c4ccccc34)nc(N3CCOCC3)c2C#N)cc1,46.5% (inactive)
2,CCCCCCCCCCCCCCCC(=O)OC[C@@]1(O)C[C@@]23CC[C@@H]4C(C)(C)[C@H](O)CC[C@@]4(C)[C@@H]2CC[C@H]1C3,107% (inactive)
3,FC(F)(F)Oc1cccc(-c2cc(NCCCCCCNc3cc(-c4cccc(OC(F)(F)F)c4)nc4ccc(N5CCCC5)cc34)c3cc(N4CCCC4)ccc3n2)c1,-52.1% (active)
4,COc1ccc(C2=C(c3ccccc3)c3ccc(OC(C)=O)cc3OC2(C)C)cc1,84.8% (inactive)
5,Cc1c2c(cc[n+]1Cc1ccc(F)cc1)c1ccc(OCc3cccc(F)c3)cc1n2Cc1cccc(F)c1,-78% (active)
6,CC1=CC2(C)/C=C(C)/C=C\CC(O)/C=C3/C=CC(=C4C(=O)OC2(CC1C)C4=O)OC3 (stereo unspecified),29.2% (inactive)
7,O=C1OC(=O)C2C1CC=CC2c1ccccc1 (stereo unspecified),75.5% (inactive)
8,C=C(C)[C@H]1CC/C(C)=C/CC[C@]2(C)O[C@H]2CC/C(COC(=O)[C@@H](OC(C)=O)[C@H](NC(=O)c2ccccc2)c2ccccc2)=C\[C@@H]1O,89% (inactive)
9,O=C(O)c1cn(C2CC2)c2cc(N3CCN(C(=O)C[n+]4cccc5ccccc54)CC3)c(F)cc2c1=O,96.6% (inactive)
10,COc1ccc(Nn2c(SCC(=O)Nc3nc(-c4ccc(Cl)cc4)cs3)nc(C)c2C)cc1,39.3% (inactive)
11,Cn1c2c(Cl)c(Cl)ccc2c2cc(N)[nH]c(=O)c21,81.9% (inactive)
12,CC(=O)c1c[nH]c2ccc(-c3ccnc(Nc4ccc(NC(=O)c5cccc(F)c5)c(CN5CCOCC5)c4)n3)cc12,-6.06% (active)
13,Clc1nc(Nc2ccccc2)nc(Nc2ccccc2)n1,109% (inactive)
14,O=C1Nc2c(ccc(Cl)c2Cl)/C1=C/c1ccccn1,97.6% (inactive)
15,Cc1ccc2nc3c(cc2c1)CSc1nnc(-c2ccc[nH]c2=S)n1N3,99.2% (inactive)
16,CN1CCN(C(=O)[C@]2(C)CC[C@]3(C)CC[C@]4(C)C(=CC(=O)[C@@H]5[C@@]6(C)CCC(=O)NC(C)(C)[C@@H]6CC[C@]54C)[C@@H]3C2)CC1,102% (inactive)
17,COc1ccc(-c2nn(Cc3ccccc3)c3c2-c2oncc2CC3)cc1OC,95.6% (inactive)
18,O=c1[nH]c2c(s1)CCCC2CN1CCCCC1 (stereo unspecified),106% (inactive)
19,CC(C)(C)CC(C)(C)Nc1c(-c2ccc3c(c2)OCO3)nc2cnccn12,97.2% (inactive)

# System: HOP-92 NSCLC
# Assay: as above
# Details: 10 µM unless noted
row,Compound,growth
1,CC(C)Cc1ccc(C(C)C(=O)NCc2ccc(Cn3c(=O)sn(-c4ccc(Cl)cc4)c3=O)cc2)cc1 (stereo unspecified),75.7% (inactive)
2,COc1ccc(Cn2nc3c(c2-c2cc(OC)c(OC)c(OC)c2)-c2oncc2CC3)cc1,78.2% (inactive)
3,Cc1ccc(C(c2c(O)c3cc(Br)ccc3[nH]c2=O)c2c(O)c3cc(Br)ccc3[nH]c2=O)cc1,74.1% (inactive)
4,CN1CCN(Cc2ccc(NC(=O)c3cncc(C#Cc4cnccc4C(F)(F)F)c3)cc2C(F)(F)F)CC1,55.6% (inactive)
5,COc1ccc(/C=C/c2n[nH]c3ccc(N4CCOC4=O)cc23)cc1,-8.15% (active)
6,COc1cc2nnn3c4ncccc4c(N=O)c3c2cc1OC,-12% (active)
7,Cc1cc2nc(-c3ccccc3)c(-c3ccccc3)nc2cc1C,89.6% (inactive)
8,Cc1ccc2[nH]c(=O)cc(-n3nncc3COc3ccc(C=O)cc3)c2c1,95.6% (inactive)
9,CCCOc1nc(SCCC)nc2c1cnn2-c1ccccc1,98.2% (inactive)
10,NC(=O)c1cccc(-c2ccccc2N2CCCCC2)c1,103% (inactive)
11,COc1cc2ncnc(Nc3ccc(C(=O)/C=C/c4ccc(C(F)(F)F)cc4F)cc3)c2cc1OC,113% (inactive)
12,CC(=O)OCCCCCNc1ccccc1,109% (inactive)
13,O=C(Nc1sc2c(c1C(=O)O)CCCC2)c1cccc(C(F)(F)F)c1,79.2% (inactive)
14,CCN1C(=O)N(CC)C2NC(SC)=NC21 (stereo unspecified),108% (inactive)
15,C/C(=C(/c1ccccc1)c1ccc(OCC(O)CN2CCOCC2)cc1)c1ccccc1 (stereo unspecified),80.2% (inactive)
16,COc1ccc(C(=O)c2cc3c(N)c(C(=O)Nc4ccc(Br)cc4)sc3nc2C)cc1,66.1% (inactive)
17,CCOC(=O)Oc1c(OC)cc(C(=O)O[C@@H]2C[C@@H]3CN4CCc5c([nH]c6cc(OC)ccc56)[C@H]4C[C@@H]3[C@H](C(=O)OC)[C@H]2OC)cc1OC,19% (inactive)
18,COc1ccc(-c2nc(N/N=C/c3ccco3)nc(N3CCOCC3)c2C#N)cc1,49.2% (inactive)
19,CCC(=O)c1ccc(O)c(OC)c1,82.6% (inactive)

row,Compound,growth
1,COc1ccc(-c2nc(N=Nc3c(O)[nH]c4ccccc34)nc(N3CCOCC3)c2C#N)cc1,19.6% (inactive)
2,CCCCCCCCCCCCCCCC(=O)OC[C@@]1(O)C[C@@]23CC[C@@H]4C(C)(C)[C@H](O)CC[C@@]4(C)[C@@H]2CC[C@H]1C3,113% (inactive)
3,FC(F)(F)Oc1cccc(-c2cc(NCCCCCCNc3cc(-c4cccc(OC(F)(F)F)c4)nc4ccc(N5CCCC5)cc34)c3cc(N4CCCC4)ccc3n2)c1,-23.9% (active)
4,COc1ccc(C2=C(c3ccccc3)c3ccc(OC(C)=O)cc3OC2(C)C)cc1,81.1% (inactive)
5,Cc1c2c(cc[n+]1Cc1ccc(F)cc1)c1ccc(OCc3cccc(F)c3)cc1n2Cc1cccc(F)c1,-73.9% (active)
6,CC1=CC2(C)/C=C(C)/C=C\CC(O)/C=C3/C=CC(=C4C(=O)OC2(CC1C)C4=O)OC3 (stereo unspecified),-75.7% (active)
7,O=C1OC(=O)C2C1CC=CC2c1ccccc1 (stereo unspecified),85.3% (inactive)
8,C=C(C)[C@H]1CC/C(C)=C/CC[C@]2(C)O[C@H]2CC/C(COC(=O)[C@@H](OC(C)=O)[C@H](NC(=O)c2ccccc2)c2ccccc2)=C\[C@@H]1O,59.4% (inactive)
9,O=C(O)c1cn(C2CC2)c2cc(N3CCN(C(=O)C[n+]4cccc5ccccc54)CC3)c(F)cc2c1=O,95.5% (inactive)
10,COc1ccc(Nn2c(SCC(=O)Nc3nc(-c4ccc(Cl)cc4)cs3)nc(C)c2C)cc1,38.6% (inactive)
11,Cn1c2c(Cl)c(Cl)ccc2c2cc(N)[nH]c(=O)c21,29.9% (inactive)
12,CC(=O)c1c[nH]c2ccc(-c3ccnc(Nc4ccc(NC(=O)c5cccc(F)c5)c(CN5CCOCC5)c4)n3)cc12,-22.8% (active)
13,Clc1nc(Nc2ccccc2)nc(Nc2ccccc2)n1,77.9% (inactive)
14,O=C1Nc2c(ccc(Cl)c2Cl)/C1=C/c1ccccn1,66.2% (inactive)
15,Cc1ccc2nc3c(cc2c1)CSc1nnc(-c2ccc[nH]c2=S)n1N3,102% (inactive)
16,CN1CCN(C(=O)[C@]2(C)CC[C@]3(C)CC[C@]4(C)C(=CC(=O)[C@@H]5[C@@]6(C)CCC(=O)NC(C)(C)[C@@H]6CC[C@]54C)[C@@H]3C2)CC1,64.7% (inactive)
17,COc1ccc(-c2nn(Cc3ccccc3)c3c2-c2oncc2CC3)cc1OC,49.4% (inactive)
18,O=c1[nH]c2c(s1)CCCC2CN1CCCCC1 (stereo unspecified),104% (inactive)
19,CC(C)(C)CC(C)(C)Nc1c(-c2ccc3c(c2)OCO3)nc2cnccn12,70.3% (inactive)
